Screens: PubChem BioAssay, National Center for Advancing Translational Sciences (NCATS)
A selection: hits, their analogues and other compounds. The true share with any hit is near 6%.
DRD3 agonist = agonists of human D3 dopamine receptor; D3R DiscoveRx beta-arrestin cells, luminescence, 90 min; max activation, %; actives 0.58% (n = 410,000); AID 652048; in the data active means max activation above about 30%
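Agonist-mode cell screen: cells plated at 1500/well and incubated overnight at 37 °C, then exposed to library compounds for 90 min at 37 °C. Detection reagent was added for 30–60 min at room temperature, and luminescence was read.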
D1 potentiator = enhances dopamine response at the human D1 receptor | P21728 | HEK293 TREx D1 cells, calcium flux, dopamine EC20 potentiation | potentiation, % at 10 µM | actives 0.036% (n = 360,000) | AID 504651; in the data active means potentiation above about 30%
Target sequence (P21728 whole entry, looked up): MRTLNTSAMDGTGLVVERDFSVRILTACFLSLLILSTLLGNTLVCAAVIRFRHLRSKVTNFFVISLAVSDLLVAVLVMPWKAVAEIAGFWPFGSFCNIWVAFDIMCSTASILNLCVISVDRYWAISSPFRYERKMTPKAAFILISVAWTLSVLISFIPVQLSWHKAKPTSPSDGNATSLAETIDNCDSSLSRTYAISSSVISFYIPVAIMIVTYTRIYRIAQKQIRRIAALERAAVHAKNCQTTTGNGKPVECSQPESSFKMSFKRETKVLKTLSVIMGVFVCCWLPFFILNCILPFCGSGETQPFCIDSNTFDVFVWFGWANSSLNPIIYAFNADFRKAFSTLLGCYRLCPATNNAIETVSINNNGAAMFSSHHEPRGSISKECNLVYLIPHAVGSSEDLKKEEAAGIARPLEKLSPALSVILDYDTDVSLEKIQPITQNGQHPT
D1 antag = human D1 dopamine receptor antagonism | activity change, negative = inhibition, % at 10 µM | P21728 | HEK293 TREx D1 cells, calcium flux, dopamine EC80; stronger effect = lower value | actives 3.2% (n = 360,000); in the data active means activity change below about -30%
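Kinetic fluorescence of a calcium dye serves as the read-out. D1-expressing Hek293 Trex cells, induced overnight at 30 C, are exposed to compound for 180 s before an EC80 dopamine addition, then read 180 s further.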
D1 agonist = agonists of human D1 dopamine receptor | activation, % at 2 µM | actives 1% (n = 360,000) | AID 504660 | HEK293 T-REx D1 cells, calcium flux, agonist mode; in the data active means activation above about 30%
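Agonism was scored from calcium flux recorded over 180 s (1 read/s) after pintool compound addition, following a 10-cycle baseline. Cells were inducible force-coupled HEK293 TREx D1, plated overnight at 30 C and loaded with no-wash calcium dye.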
D3 antag = blocks the human D3 dopamine receptor; P35462; D3R cells, DiscoveRx beta-arrestin luminescence, antagonist mode; stronger effect = lower value; max response, negative = inhibition, %; actives 2.5% (n = 360,000); AID 652054; in the data active means max response below about -50%; inconclusive means no clear call, values can overlap the other calls
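Cells expressing the human receptor were seeded at 1500 cells/well, incubated overnight at 37 degrees C in 5% CO2, then exposed to library compounds with dopamine controls for 90 minutes at 37 degrees C before luminescent detection.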
Numbers stand for hits.

How did CCOc1ccc(NS(=O)(=O)c2ccc(C(=O)NCC3(N4CCCCC4)CCCCC3)cc2)cc1 do in these assays?
DRD3 agonist: inactive; D1 potentiator: inactive; D1 antag: inactive; D1 agonist: 31; D3 antag: inactive

Results for CN1CCN(C(=O)C[C@@H]2CC[C@@H]3[C@H](COC[C@@H](O)CN3Cc3cccc(Cl)c3)O2)CC1 ?
DRD3 agonist: inactive; D3 antag: inactive

How did Cc1cc(SCc2ccc([N+](=O)[O-])cc2)nc(=O)[nH]1 do in these assays?
DRD3 agonist: inactive; D1 potentiator: inactive; D1 antag: inactive; D1 agonist: inactive; D3 antag: inactive

What do the screens show for `Cc1cc2nc(C3CCCCC3)c(Cc3cccc(F)c3)n2c(C)c1Br`?
DRD3 agonist: inactive; D3 antag: inactive

How did O=C1C(O)=C(O)C(=O)C(O)=C1O do in these assays?
DRD3 agonist: inactive

Results for COc1ccc(CCNC(=S)NC2CCN(Cc3ccccc3)CC2)cc1 ?
DRD3 agonist: inactive; D1 potentiator: inactive; D1 antag: inactive; D1 agonist: 41.7; D3 antag: -83.3

Results for CCc1c(C)c2ccc(OCC(=O)OC)cc2oc1=O ?
DRD3 agonist: inactive; D1 potentiator: inactive; D1 antag: inactive; D1 agonist: inactive; D3 antag: inactive

Results for CCOc1ccc(N2C(=O)CN(C)C2=S)cc1 ?
DRD3 agonist: inactive; D1 potentiator: inactive; D1 antag: inactive; D1 agonist: inactive; D3 antag: inactive

How did CCCCC[C@]12Cc3ccccc3C(O1)C1=C(CC(C)(C)CC1=O)O2 do in these assays?
D1 potentiator: inactive; D1 antag: inactive; D1 agonist: inactive

How did CCOc1ccc(CNC(=O)C2CCN(C(=O)N3CC(C)Oc4ccccc43)CC2)cc1 (configuration not stated) do in these assays?
DRD3 agonist: inactive; D1 potentiator: inactive; D1 antag: -38; D1 agonist: inactive; D3 antag: inactive

Results for CC(O)CNCCNCc1c(OCc2ccccc2)ccc2ccccc12 (configuration not stated) ?
DRD3 agonist: inactive; D1 potentiator: inactive; D1 antag: inactive; D1 agonist: 122; D3 antag: inconclusive

How did COC(=O)[C@@H]1OC(=O)[C@H]2O[C@@]23[C@@]1(C)CC[C@@H]1[C@@]2(C)C=CC(=O)OC(C)(C)[C@@H]2CC(=O)[C@]13C do in these assays?
DRD3 agonist: 46; D1 potentiator: inactive; D1 antag: inactive; D1 agonist: inactive; D3 antag: inactive

Results for COc1cc(OC)c2c(C)cc(=O)oc2c1C(CCN1CCOCC1)c1ccc2c(c1)OCO2 (configuration not stated) ?
DRD3 agonist: inactive; D1 potentiator: inactive; D1 antag: -67.6; D1 agonist: inactive; D3 antag: -69.3

How did Cc1ccc(S(=O)(=O)C=CS(=O)(=O)c2ccc(C)cc2)cc1 do in these assays?
DRD3 agonist: inactive; D3 antag: -99

Results for Cc1ccc(Cn2c(=O)n(CC3CCC(C(=O)N4CCOCC4)CC3)c(=O)c3sccc32)cc1 (configuration not stated) ?
DRD3 agonist: inactive; D1 potentiator: inactive; D1 antag: inactive; D1 agonist: inactive

Results for Cc1ccc(C)c(N2CCN(C(=O)Cn3c(C)c4cnn(-c5ccccc5)c(=O)c4c3C)CC2)c1 ?
DRD3 agonist: inactive; D1 potentiator: inactive; D1 antag: inactive; D1 agonist: inactive

What do the screens show for `Cc1ccc(C(=O)N(CC(=O)NC2CCCC2)c2ccc3c(c2)OCCO3)s1`?
DRD3 agonist: inactive; D1 potentiator: inactive; D1 antag: -54.5; D1 agonist: inactive; D3 antag: inactive

What do the screens show for `COc1ccc(C2c3c(-c4ccccc4)n[nH]c3C(=O)N2c2ccc(C(=O)O)cc2)c(OC)c1` (configuration not stated)?
DRD3 agonist: inactive; D1 potentiator: inactive; D1 antag: -35; D1 agonist: inactive

How did CCOC(=O)c1c(-c2cccs2)csc1NC(=O)C(C)(C)C do in these assays?
DRD3 agonist: inactive; D1 potentiator: inactive; D1 antag: inactive; D1 agonist: 34; D3 antag: inactive

What do the screens show for `O=C(NNC(=S)NC(=O)c1cccnc1)c1ccc(Cl)cc1`?
DRD3 agonist: inactive; D1 potentiator: inactive; D1 antag: inactive; D1 agonist: inactive; D3 antag: inactive

What do the screens show for `CCOc1ccc(NC(=O)c2cc3c(=O)n4cccc(C)c4nc3s2)cc1`?
DRD3 agonist: inactive; D1 potentiator: inactive; D1 antag: inactive; D1 agonist: inactive

How did Cc1c(CNC(C)CCc2ccccc2)c(C(=O)O)c(C)n1Cc1ccc(F)cc1 (configuration not stated) do in these assays?
DRD3 agonist: inactive; D1 potentiator: inactive; D1 antag: inactive; D1 agonist: inactive

How did CN(CC(=O)Nc1cccc(S(=O)(=O)N(C)c2ccccc2)c1)Cc1cccs1 do in these assays?
DRD3 agonist: inactive; D3 antag: inactive

What do the screens show for `COc1cc(NC(C)CCCN)c2ncccc2c1` (configuration not stated)?
DRD3 agonist: inactive; D1 potentiator: inactive; D1 antag: inactive; D1 agonist: inactive; D3 antag: -68.5

What do the screens show for `COc1cc(/C=N\NC(=O)c2ccc(-c3ccccc3)cc2)cc(OC)c1O`?
DRD3 agonist: inactive; D1 potentiator: inactive; D1 antag: -31; D1 agonist: inactive; D3 antag: inactive

Results for Cc1noc(C)c1NC(=O)N(C)C[C@H]1OCc2cnnn2CCCC(=O)N([C@H](C)CO)C[C@H]1C ?
DRD3 agonist: inactive; D3 antag: inconclusive

What do the screens show for `CCCn1c(/C=C/c2cc[n+](C)cc2)nc2ccccc21`?
DRD3 agonist: inactive; D1 potentiator: inactive; D1 antag: inactive; D1 agonist: inactive; D3 antag: inactive

Results for Cn1c(=O)n(Cc2ccc(Cl)cc2)c2ccccc21 ?
DRD3 agonist: inactive; D1 potentiator: inactive; D1 antag: -33.1; D1 agonist: inactive; D3 antag: inactive

What do the screens show for `COc1cccc2c1C(=O)c1c(O)c3c(c(O)c1C2=O)C[C@@](O)(C(=O)CO)C[C@@H]3O[C@H]1C[C@H](N)[C@@H](O)[C@H](C)O1`?
DRD3 agonist: inactive; D3 antag: inactive

Results for CC1CCN(S(=O)(=O)c2ccc3c(c2)N(CC(=O)NCc2ccccc2Cl)C(=O)CS3)CC1 ?
DRD3 agonist: inactive; D1 potentiator: inactive; D1 antag: inactive; D1 agonist: inactive

What do the screens show for `O=C1C=CC(=O)N1Cc1ccccc1`?
DRD3 agonist: inactive; D1 potentiator: inactive; D1 antag: inactive; D1 agonist: inactive; D3 antag: -139

What do the screens show for `O=C1NC[C@H](CCCCN2C[C@H](Cc3ccccc3)N(CCc3ccccc3)C(=O)C2=O)N(CCC2CCCCC2)C1=O`?
DRD3 agonist: inactive; D3 antag: inactive

How did Clc1cccc2c1Sc1ccccc1CC2N1CCNCC1 (configuration not stated) do in these assays?
DRD3 agonist: inactive; D1 potentiator: inactive; D1 antag: -77.9; D1 agonist: 56.7; D3 antag: -54.9

What do the screens show for `CC(CN(C)C)CN1c2ccccc2CCc2ccccc21` (configuration not stated)?
DRD3 agonist: inactive; D1 potentiator: inactive; D1 antag: -80.7; D1 agonist: inactive; D3 antag: inactive

How did O=C(NCC(=O)N1CCCC1)NN=Cc1ccccc1O do in these assays?
DRD3 agonist: inactive; D3 antag: inactive

Results for O=C(C[C@H]1CC[C@H]2[C@@H](COC[C@@H](O)CN2S(=O)(=O)c2ccccc2)O1)N[C@@H]1CCN(Cc2ccccc2)C1 ?
DRD3 agonist: inactive; D3 antag: -71

How did CCOCCCN1C(=O)CN(C2CCCCCC2)C(=O)C1c1ccc(OC(C)C)c(OC)c1 (configuration not stated) do in these assays?
DRD3 agonist: inactive; D1 potentiator: inactive; D1 antag: -38.3; D1 agonist: inactive
